The results in this text go back to ChEMBL document CHEMBL3433997, “St. Jude Leishmania screening dataset” (2016).

What all share (type): functional
Assay [1] has as its target Solute carrier family 2, facilitated glucose transporter member 1 (Homo sapiens) (UniProt P11166). As to the kind of experiment: ST_JUDE_LEISH: Cytotoxicity at 2uM final concentration against transgenic Leishmania Mexicana promastigotes LmGLUT1 that are glucose transport deficient and complemented with the human glucose transporter GLUT1. Activity is measured by DNA content using SYBR green in vitro.

Assay [2] deals with Hexose transporter 1 (Plasmodium falciparum) (UniProt O97467). As to the kind of experiment: ST_JUDE_LEISH: Cytotoxicity at 2uM final concentration against transgenic Leishmania Mexicana promastigotes LmPfHT that are glucose transport deficient and complemented with the Plasmodium falciparum hexose transporter. Activity is measured by DNA content using SYBR green in vitro.
Assay [3] concerns the target Glucose transporter (Leishmania mexicana) (UniProt O61059). As to the kind of experiment: ST_JUDE_LEISH: Cytotoxicity at 2uM final concentration against transgenic Leishmania Mexicana promastigotes LmGT2 that are glucose transport deficient and complemented with the L. Mexicana glucose transporter 2. Activity is measured by DNA content using SYBR green in vitro.

Sequence of Solute carrier family 2, facilitated glucose transporter member 1 (Homo sapiens) (P11166 whole entry): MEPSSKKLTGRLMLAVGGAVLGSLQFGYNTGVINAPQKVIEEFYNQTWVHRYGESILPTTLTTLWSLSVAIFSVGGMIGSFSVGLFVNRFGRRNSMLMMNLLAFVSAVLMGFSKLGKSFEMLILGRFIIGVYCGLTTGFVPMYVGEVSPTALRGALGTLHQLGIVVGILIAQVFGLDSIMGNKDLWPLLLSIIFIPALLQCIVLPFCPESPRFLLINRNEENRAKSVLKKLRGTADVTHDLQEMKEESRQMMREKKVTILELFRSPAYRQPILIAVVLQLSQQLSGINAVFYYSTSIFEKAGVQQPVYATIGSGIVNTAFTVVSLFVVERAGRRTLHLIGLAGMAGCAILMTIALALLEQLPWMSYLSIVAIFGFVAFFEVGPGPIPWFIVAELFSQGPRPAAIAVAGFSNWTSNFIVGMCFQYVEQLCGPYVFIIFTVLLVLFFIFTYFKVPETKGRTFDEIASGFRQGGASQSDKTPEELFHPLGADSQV

Take `O=C(NC1CC1)c1ccc(N2CCC(c3ccccc3)CC2)nc1`: the inhibition amounted to 5.99% in assay [1], 5.01% in assay [2] and 3.25% in assay [3].

Take `N#Cc1ccc(-c2ccc(C(=O)NCCCCN3CCC(c4cc(Br)c5c(c4O)CCCC5)CC3)cc2)cc1`: the inhibition in assay [1] is 0.25%; in assay [2], 0.94%; in assay [3] it was -0.42%.

For the compound `CC(C)(C)OC(=O)NCc1ccc(Nc2nnc(-c3ccc(OCC(=O)NC[C@@H]4CC[C@H]5C[C@@H]4C5(C)C)c([N+](=O)[O-])c3)o2)cc1`, the figures for the inhibition in assay [1], in assay [2] and in assay [3] were 2.01%, 2.91% and 0.68%, respectively.

For the compound `CN1CCc2cc(NS(=O)(=O)c3ccc(-c4ccc(Cl)cc4)cc3)c(OCCCN3CCCCC3)cc2CC1`, the values for the inhibition in assay [1], in assay [2] and in assay [3] were 1.09%, -0.92% and 0.92%, respectively.

Turning to `COc1ccc2ncc(F)c(CCN3CC[C@@H](CNCc4ccc5c(c4C)OCCO5)C3)c2n1`, the inhibition was 27.8% in assay [1], 35.3% in assay [2] and 52.1% in assay [3].

Take `CNC(=O)c1cc(S(=O)(=O)N2CCN(c3ccccn3)CC2)c(C)s1`: the inhibition was -1.34% in assay [1], -1.2% in assay [2] and 1.44% in assay [3].

With `CCOc1ccc(-c2nonc2NC(=O)c2ccccc2Cl)cc1OCC`, the inhibition in assay [1] came out at 5.4%; in assay [2], 7.22%; in assay [3], 2.27%.

As for `COc1cc(NCC2(CNCc3cn(Cc4ccccc4)c4ccccc34)CCCCC2)nc2ccccc12`, the figures for the inhibition in assay [1], in assay [2] and in assay [3] were -0.66%, -0.02% and -0.38%, respectively.

Turning to `Nc1cccc(CNCc2cccc(-c3cccc(-c4nc5ccccc5[nH]4)c3)c2)c1`, the inhibition was -1.07% in assay [1], 1.34% in assay [2] and -0.53% in assay [3].

Turning to `CN(C)c1cc2c(Nc3ccc4nc(Cc5ccccc5)[nH]c4c3)ncnc2cn1`, the inhibition in assay [1] turned out to be 4.02%; in assay [2], 5.87%; in assay [3] it was 2.46%.

With `O=S(=O)(Nc1cccc(F)c1CNCc1ccccn1)c1ccc(Cl)c(Cl)c1`, the inhibition in assay [1] is -1.4%; in assay [2], 0.71%; in assay [3], -2.5%.

As for `COc1ccc(-c2ccc([N+](=O)[O-])cc2C(=O)NCC(C)Oc2ccc(C(F)(F)F)cc2)cc1` (centres undefined), the inhibition in assay [1] was -0.75%; in assay [2] it was -1.3%; in assay [3], -3.99%.

With `CCOC(=O)C1=C(C)NC2=C(C(=O)CCC2)C1c1cn(Cc2ccc(Cl)cc2Cl)nc1-c1ccccc1` (centres undefined), the inhibition in assay [1] was 2.11%; in assay [2], -1.29%; in assay [3], 1.62%.

With `O=C(Nc1ccc(Cl)c(Cl)c1)C1CCC(=O)N1[C@@H](Cc1ccccc1)C(=O)NCCc1ccc(Cl)cc1` (some centres undefined), the inhibition in assay [1] came to 0.51%; in assay [2], 0.41%; in assay [3] it was 1.43%.

For the compound `CCCc1ccccc1OCC(O)CN(C1CCCC1)C1CCCC1` (centres undefined), the inhibition in assay [1] was determined as 6.36%; in assay [2] it was 6.68%; in assay [3], 5.96%.

`CC(=O)c1ccc(-c2ccc(C(=O)NCCCCN3CCC(c4ccc5c(c4O)CCCC5)CC3)cc2)cc1`: the inhibition was 3.01% in assay [1], 3.4% in assay [2] and 1.3% in assay [3].

Take `CCOc1ccc(-c2nonc2NC(=O)c2ccc(OC(C)C)cc2)cc1OCC`: the inhibition in assay [1] amounted to 2.72%; in assay [2], 1.95%; in assay [3], 3.68%.

Take `CC(C)CC(=O)N1CCNC[C@@H]1C(=O)NCCSCc1c(F)cccc1Cl`: the inhibition in assay [1] turned out to be 3.36%; in assay [2] it was 5.07%; in assay [3], 4.3%.

With `Cc1cccc2nc(-c3cccc(-c4ccc(NC(=O)CN5CCN(C)CC5)cc4)c3)[nH]c12`, the figures for the inhibition in assay [1], in assay [2] and in assay [3] were 2.17%, 3.31% and 0.62%, respectively.

Regarding `Cc1sc(NC(=O)c2ccc([N+](=O)[O-])cc2Cl)c(C(N)=O)c1C`, the inhibition in assay [1] is 2.24%; in assay [2], 2.08%; in assay [3], 2.74%.

In the case of `Clc1cc(Nc2ncnc3sc(C#Cc4ncc[nH]4)cc23)ccc1OCc1ccccn1`, the inhibition was -0.91% in assay [1], 5.1% in assay [2] and -0.27% in assay [3].

With `O=C(Nc1nccs1)c1cc(-c2cccnc2)nc2ccc(Br)cc12`, the inhibition is 7.77% in assay [1], -0.8% in assay [2] and -0.59% in assay [3].

As to `NCC1CCCN1Cc1ccc(-c2ccc(-c3nc4ccccc4[nH]3)s2)cc1` (centres undefined), the inhibition was -0.41% in assay [1], -0.71% in assay [2] and -0.41% in assay [3].

Turning to `O=C(/C=C/c1ccc(Cl)c(Cl)c1)NCCCCCCN1CCCN(C(=O)Nc2ccc(F)c(Cl)c2)CC1`, the results for the inhibition in assay [1], in assay [2] and in assay [3] were 3.61%, 2.44% and 2.6%, respectively.

Turning to `FC(F)(F)c1cccc(CCNc2nccc(NCc3ccccc3Cl)n2)c1`, the inhibition was 5.73% in assay [1], 4.26% in assay [2] and 0.1% in assay [3].

For the compound `COc1ccc2nccc([C@@H](O)CN3CCC(NC(=O)c4ccc(-c5ccc(C#N)cc5)cc4)CC3)c2c1`, the figures for the inhibition in assay [1], in assay [2] and in assay [3] were 1.89%, 1.64% and 3.25%, respectively.

On to `O=C(Nc1ccc(Cl)cc1)c1ccc(CN2CCCN(Cc3cccc(O)c3)CC2)cc1`, for which the inhibition in assay [1] was found to be 1.65%; in assay [2], 1.35%; in assay [3], 2.47%.

`CCC(C)CN1C(=O)C(c2ccccc2)(c2ccccc2)N=C1N` (centres undefined): the inhibition in assay [1] is 2.09%; in assay [2] it was 2.72%; in assay [3], 2.04%.

Take `Cc1ccc(Nc2nc(C)cc(NCc3ccc(-n4ccnc4)cc3)n2)cc1`: the inhibition amounted to 5.83% in assay [1], 10.8% in assay [2] and 10.4% in assay [3].

For `O=C(c1cc2c(s1)-c1cccc(Cl)c1SC2)N1CCN(c2ccncc2)CC1`, the inhibition in assay [1] stood at 4.7%; in assay [2], 3.88%; in assay [3] it was 4.35%.

`NCC1CCCN1Cc1cccc(-c2cccc(-c3nc4cc(F)ccc4[nH]3)c2)c1` (centres undefined): the inhibition in assay [1] stood at 0.19%; in assay [2], 0.88%; in assay [3], 1.02%.

Turning to `Cc1cccc2nc(-c3ccc(-c4cccc(CNCc5ccc(CN)cc5)c4)s3)[nH]c12`, the inhibition was 3.9% in assay [1], 3.91% in assay [2] and 4.55% in assay [3].

Take `CN(C)C(CNC(=O)c1cc(-c2ccncc2)c(-c2ccc(Cl)c(O)c2)o1)c1ccccc1` (centres undefined): the results for the inhibition in assay [1], in assay [2] and in assay [3] were 1.95%, 1.6% and 8.87%, respectively.
